High-throughput results as filed in PubChem BioAssay.
Dicer inh = blocks human Dicer maturation of pre-miR-21; 47,000 tested, 6% active; Q9UPY3; z-score at 25 µM; AID 1347074; cat-ELCCA pre-miR-21 Dicer processing, chemiluminescence; stronger effect = higher value; in the data active = z-score above about 3, passing the limit was not always enough;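 also: plate controls were vehicle for no effect and no enzyme for full effect; higher signal means more uncleaved substrate so more Dicer inhibition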
Target sequence (Q9UPY3 whole entry, looked up): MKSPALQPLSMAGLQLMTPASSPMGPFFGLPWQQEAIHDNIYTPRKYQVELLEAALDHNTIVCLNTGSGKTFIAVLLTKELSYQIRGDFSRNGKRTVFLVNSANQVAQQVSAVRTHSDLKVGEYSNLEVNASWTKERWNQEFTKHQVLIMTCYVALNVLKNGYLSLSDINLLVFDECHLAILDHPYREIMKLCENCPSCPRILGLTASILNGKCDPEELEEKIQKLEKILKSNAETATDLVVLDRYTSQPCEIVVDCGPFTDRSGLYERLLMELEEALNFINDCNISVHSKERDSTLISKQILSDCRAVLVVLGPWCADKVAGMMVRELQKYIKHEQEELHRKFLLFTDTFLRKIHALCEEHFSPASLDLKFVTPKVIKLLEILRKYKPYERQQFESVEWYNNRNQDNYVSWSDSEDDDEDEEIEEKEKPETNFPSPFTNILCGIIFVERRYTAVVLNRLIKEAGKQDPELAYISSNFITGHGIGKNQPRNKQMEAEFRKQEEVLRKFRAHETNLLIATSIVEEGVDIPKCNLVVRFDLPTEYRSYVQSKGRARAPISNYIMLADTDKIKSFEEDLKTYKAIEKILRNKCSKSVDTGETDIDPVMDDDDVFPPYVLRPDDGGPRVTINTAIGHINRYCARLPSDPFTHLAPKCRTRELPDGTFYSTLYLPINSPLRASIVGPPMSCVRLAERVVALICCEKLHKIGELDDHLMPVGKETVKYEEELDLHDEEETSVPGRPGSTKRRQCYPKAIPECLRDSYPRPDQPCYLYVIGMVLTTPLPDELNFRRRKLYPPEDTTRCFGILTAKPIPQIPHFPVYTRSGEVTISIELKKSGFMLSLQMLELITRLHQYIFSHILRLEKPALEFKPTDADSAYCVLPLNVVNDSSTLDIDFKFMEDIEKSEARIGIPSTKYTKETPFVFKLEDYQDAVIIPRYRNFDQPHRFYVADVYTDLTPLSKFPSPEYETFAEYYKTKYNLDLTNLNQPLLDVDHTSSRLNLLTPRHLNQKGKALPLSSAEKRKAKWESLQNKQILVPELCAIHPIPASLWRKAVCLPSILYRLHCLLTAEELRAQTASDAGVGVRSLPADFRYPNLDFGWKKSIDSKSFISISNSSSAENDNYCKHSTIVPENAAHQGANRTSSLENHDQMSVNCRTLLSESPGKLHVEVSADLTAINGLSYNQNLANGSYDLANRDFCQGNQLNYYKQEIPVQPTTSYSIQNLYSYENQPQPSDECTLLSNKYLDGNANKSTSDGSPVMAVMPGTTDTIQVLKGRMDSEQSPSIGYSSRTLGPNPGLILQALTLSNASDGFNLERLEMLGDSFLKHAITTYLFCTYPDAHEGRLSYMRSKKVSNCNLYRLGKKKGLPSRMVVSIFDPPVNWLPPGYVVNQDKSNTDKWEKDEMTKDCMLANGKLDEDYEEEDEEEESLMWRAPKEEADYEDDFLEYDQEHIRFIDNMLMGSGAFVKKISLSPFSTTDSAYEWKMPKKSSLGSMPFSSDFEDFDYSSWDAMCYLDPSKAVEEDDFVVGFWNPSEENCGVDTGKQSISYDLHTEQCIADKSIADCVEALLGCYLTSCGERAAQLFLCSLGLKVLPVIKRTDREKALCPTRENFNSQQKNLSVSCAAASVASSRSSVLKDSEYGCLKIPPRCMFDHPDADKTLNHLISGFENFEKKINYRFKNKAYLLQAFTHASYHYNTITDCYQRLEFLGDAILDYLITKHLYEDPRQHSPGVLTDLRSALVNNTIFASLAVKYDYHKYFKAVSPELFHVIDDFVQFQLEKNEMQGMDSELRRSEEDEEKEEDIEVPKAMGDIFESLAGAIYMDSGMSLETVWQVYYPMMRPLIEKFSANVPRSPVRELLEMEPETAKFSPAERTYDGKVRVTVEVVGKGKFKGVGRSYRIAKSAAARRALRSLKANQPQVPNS
Numbers without * were called inactive. This is one part of a sample in which hits are shown more often than they occur.

SMILES	Dicer inh
Cc1ccc(C(=O)CSc2nc(N)c(C(=O)c3ccc(C)cc3)s2)cc1	-5.1
CC1CN=C(c2ccccc2)c2ccccc2C(=O)O1 (stereo unspecified)	-0.71
COc1ccc(N2C(=O)C3C(c4ccccc4)OC4(C(=O)c5ccccc5C4=O)C3C2=O)cc1OC (stereo unspecified)	-0.1
c1ccc(Cc2nc3c4c5c(sc4ncn3n2)CCCCC5)cc1	1
CSCCC(NS(=O)(=O)c1cc(C(F)(F)F)cc(C(F)(F)F)c1)C(=O)NNC(=O)c1ccc(Cl)cc1 (stereo unspecified)	21
C#C[C@]1(O)CCC2C3CCc4cc(Oc5ccc([N+](=O)[O-])cc5)ccc4C3CCC21C (stereo partly specified)	-0.37
O=C(CC1(O)C(=O)Nc2ccccc21)c1ccc(Br)cc1 (stereo unspecified)	0.37
O=C(O)c1ccc(Nc2ccnc3cc(Cl)ccc23)cc1	1.6
Cn1cc(Br)c(NC(=O)/C=C\C(=O)O)n1	-1.8
Cc1ccc(N2C(=O)SC(Nc3ccc(S(N)(=O)=O)cc3)C2=O)cc1 (stereo unspecified)	1.6
O=[N+]([O-])c1cc(C(F)(F)F)ccc1Sc1n[nH]c(-c2ccc(Cl)cc2)n1	-0.07
O=C1C2C(c3ccccc3)OC3(C(=O)c4ccccc4C3=O)C2C(=O)N1c1ccccc1 (stereo unspecified)	0.05
O=C(O)CNC(=O)c1cccnc1Oc1ccccc1	0.58
CN(C)S(=O)(=O)c1ccc2c(c1)C(=O)c1cc(S(=O)(=O)N(C)C)ccc1-2	0.32
CSc1nc(SC)c(C#N)c(-c2cccs2)n1	-0.55
CSC(=NC#N)S/C=C/C(=O)c1ccc(Br)cc1	-0.1
Cc1csc2c(=O)n(CCO)c(=O)[nH]c12	4.6*
Cc1ccc(S(=O)(=O)N(C(=O)C(C)C)c2ccc3oc(=O)sc3c2)cc1	1.7
N#CCCN(Cc1ccccc1)C(=O)c1ccc(Cl)cc1	-1.2
N#Cc1c(Cl)cccc1OCC(F)(F)F	0.95
COc1ccc(/C=C/c2nc3n(n2)C=COc2ccccc2-3)cc1	0.55
Cc1cc(C)c2c(N)c(C(=O)NNC(=S)NCc3ccccc3)sc2n1	3*
COc1ccc(C2Nc3ccccc3NC3=C2C(=O)CC(c2ccc(OC)c(OC)c2)C3)cc1 (stereo unspecified)	2.5
CC(=O)Nc1c(C)sc(C)c1C(=O)O	0.31
Nc1c(-c2nnnn2-c2ccc(F)cc2)cnc2ccccc12	2.1
SMILES	Dicer inh
CCOC(=O)c1nc(N2CCCC2)c2ccccc2n1	-0.04
Cc1c(NC(=O)c2cc3ccccc3c(=O)s2)c(=O)n(-c2ccccc2)n1C	0.44
CCCCc1sc(-c2c(C#N)c(N)nc3c2CCCC3)cc1[N+](=O)[O-]	0.94
Cc1c(S(=O)(=O)c2ccc(Cl)cc2)csc1S(=O)(=O)N1CCCC1	3*
CCNC(=O)C(COCc1ccccc1)NC(=O)OC(C)(C)C (stereo unspecified)	-0.01
Cc1nc(-c2ccc(S(=O)(=O)NCCNC(=O)OC(C)(C)C)s2)cs1	-0.85
Cc1cc(Oc2ncccc2[N+](=O)[O-])c2c(Cl)ccc(C)c2n1	-0.45
C=CCOc1ccc(C2C(C(=O)OC)=C(C)NC3=C2C(=O)c2ccccc23)cc1 (stereo unspecified)	-1.9
O=C1CC(c2ccc(F)cc2)Cc2c1cnc1[nH]n(-c3ccccc3)c(=O)c21 (stereo unspecified)	0.02
Cc1c(Br)sc2sc(-c3ccn[nH]3)c(C)c12	-0.6
COc1ccc(-n2c(/C=C/N(C)C)c([N+](=O)[O-])c3ccc(O)c(CN(C)C)c32)cc1	3.5*
O=C(Nc1ccc(Cl)cc1)c1nn2c(c1Cl)NC(c1ccco1)CC2C(F)(F)F (stereo unspecified)	3.8*
CC(=O)NC(Nc1ccccc1C)(C(F)(F)F)C(F)(F)F	-0.14
COc1ccc(OC)c2c(C)cc(N3CCCC3)nc12	-0.92
CCOC(=O)c1sc(N(NC(=O)c2ccc(Cl)cc2)C(=O)c2ccc(Cl)cc2)c2c1CC(C)(C)CC2=O	0.24
CC(=O)Nc1ccc(S(=O)(=O)Nc2ncccn2)cc1	-0.86
CCCCC(=O)Nc1sc2c(c1C(=O)OCC)CC(C)(C)OC2	-0.37
CSc1nnc(SC)n1CCNC(=O)c1cccc(Cl)c1	-0.27
Nc1cccc(-c2nc3cc(Cl)ccc3o2)c1	4.5*
CN(C)C(=S)Oc1ccc2c(C(F)(F)F)cc(=O)oc2c1	0.63
CCCc1n(CC(O)COc2ccccc2C)c2ccccc2[n+]1C (stereo unspecified)	0.57
CC(C)(C)c1ccc(C(=O)/C=c2\[nH]c(=O)/c(=C\c3cccs3)s2)cc1	3.4*
O=C(O)CSCC(=O)Nc1ccc2c(c1)OCCCO2	1.8
Cc1ccc(OCCSc2nc3ncnc(N)c3[nH]2)c(C(C)C)c1	3.6*
Cc1cc(C)cc(NC(=O)Nc2nnc(C3CC3)s2)c1	-0.02
SMILES	Dicer inh
O=c1cc(O)c2cc(Br)ccc2o1	0.36
CCOC(=O)c1sc(N2C(=O)C(O)=C(C(=O)c3ccco3)C2c2ccc(OC)cc2)nc1C (stereo unspecified)	0.97
C#CCSc1nc(C(OC)OC)cc(=O)[nH]1	0.44
CN(C)CCCN1C(=O)C(=O)/C(=C(\O)c2ccc(F)cc2)C12C(=O)N(C)c1ccccc12 (stereo unspecified)	2.5
O=C(N/C=C/c1ccsc1)Nc1ccccc1C(F)(F)F	0.6
CCN(CC)CCCNc1oc(-c2ccc(F)cc2)nc1C#N	-0.23
CC(=O)Nc1c(C)cc(Cl)cc1Cl	-0.62
O=C1c2ccccc2NC(c2ccccc2O)N1c1ccc(F)cc1 (stereo unspecified)	-0.68
Cc1nc2ccccn2c1-c1csc(Nc2ccc(Cl)cc2)n1	7.1*
CCOC(=O)/C(=N\Nc1cccc(C)c1)c1csc(N)n1	4*
N/C(=N\OC(=O)c1csnc1-c1c(Cl)cccc1Cl)c1c(Cl)cccc1Cl	0.8
CC1=C(C(=O)OC(C)C)C(c2cccc3ccccc23)C2=C(CCCC2=O)N1 (stereo unspecified)	2.8
CC1(C)CC(=O)C=C(SCc2c(Cl)cccc2Cl)S1	0.78
Cc1c(NS(=O)(=O)c2ccccc2)cc(Cl)c(O)c1C	2.1
O=C1N=C(N2CCOCC2)S/C1=C(/C=C(\CC(=O)c1ccccc1)c1ccccc1)c1ccccc1	-1.6
O=c1[nH]c(CN2CCOCC2)nc2ccccc12	6.9*
Cc1ccc2c(c1)C(O)(CC(=O)c1ccc(C)o1)C(=O)N2 (stereo unspecified)	1.5
O=S(=O)(c1ccc(-c2cc(C(F)(F)F)on2)s1)N1CCC(O)CC1	-1.8
CC1=CC(C)(C)N2C(=O)C(=O)c3cc(OC(=O)c4ccccc4Br)cc1c32	1.7
O=C(O)c1ccccc1S(=O)c1ccccc1CCO (stereo unspecified)	-0.81
O=c1cc(-c2ccccc2)nc2nc(C(F)(F)F)[nH]n12	-2.4
O=S(=O)(Nc1ccc(F)cc1)c1cc(Cl)c(Cl)cc1Cl	-0.49
O=C1NC2CC2N1C(=O)OCc1ccccc1 (stereo unspecified)	0.37
O=c1c2ccccc2n2c(=O)[nH]nc2n1-c1ccccc1	1.2
CC(C)S(=O)(=O)c1csc(NC(=O)Nc2ccccc2Cl)c1Cl	3.8*
SMILES	Dicer inh
Cc1cc(C)c(S(=O)(=O)N(C(=O)c2cccnc2)c2ccc3oc(=O)sc3c2)cc1C	11*
COc1ccc(/C(O)=C2\C(=O)C(=O)N(CCCN(C)C)C2c2ccc(N(C)C)cc2)cc1 (stereo unspecified)	1.1
CN1C(=O)C(O)(CC(=O)c2ccc(Cl)cc2)c2ccccc21 (stereo unspecified)	3.9*
O=C1C(=O)N(CCN2CCOCC2)C(c2cccs2)/C1=C(\O)c1ccccc1 (stereo unspecified)	1.3
O=C(NCc1cccnc1)c1cccc2c1OCCCO2	-0.34
O=C1CSC(=S)N1Cc1ccco1	-1.1
CC(=O)O/N=C/c1ccc2c(c1)CCO2	-0.47
CC1=CCC2C(=O)N(c3ncccn3)C(=O)C2C1 (stereo unspecified)	3.7*
CS(=O)c1ccc(C(F)(F)F)cc1[N+](=O)[O-] (stereo unspecified)	-0.89
